Bioassay records from PubChem BioAssay.
Rows were chosen to be rich in hits. Some 15% of all compounds tested hit in one or more screens of this group.
Gal4-VP16 FLuc: inhibits Gal4-VP16 luciferase reporter, ROR gamma counter-screen. Drosophila S2 Gal4-VP16 UAS-luciferase, luminescence, 20 h. Potency, µM (series often up to 53.6 µM), for the others: at the top dose activity, negative = inhibition, usual class: inhibitors. 310,000 tested, 3.5% active;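 further: Gal4-VP16 expression switched on by copper sulfate through the metallothionein promoter; nearly all actives have a fitted effect of over 50% in size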
ELG1 DNA repair: blocks ELG1-dependent DNA repair in HEK293T cells; HEK293T ELG1-luciferase reporter, luminescence, 16 h; DNA damage induced by 5-fluorouridine; Potency, µM (titrated, usually from 46.1 µM), for inactives: at the highest dose activity change, negative = inhibition, actives largely listed as inhibitors; 330,000 tested, 2.3% active; AID 504467; further: nearly all actives have a fitted effect of over 55% in size
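In this reporter screen, reduction of luminescence relative to DMSO vehicle indicated activity. Compounds and 5-fluorouridine were added together to 2,000 cells per well, incubated for 16 hr at 37 °C, then developed with ONE-Glo.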
12-LOX inh: ALOX12 (human) lipoxygenase inhibition. AID 1671190. Potency, µM (highest dose often 108 µM), inactives show top-dose activity change, negative = inhibition, hits mostly inhibitors. 580,000 tested, 1.1% active. P18054. purified 12hLO, xylenol orange hydroperoxide absorbance
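Purified human 12hLO (150 nM final) in 25 mM Hepes, 0.01% Triton X-100, pH 7.0 was preincubated 15 min at room temperature with compound. Then 40 uM arachidonic acid was added, 30 min. Hydroperoxide was read by Fe-XO absorbance ratio 573/405 nm.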
TDP1 cell noCPT: qHTS for Inhibitors of human tyrosyl-DNA phosphodiesterase 1 (TDP1): qHTS in cells in absence of CPT; Potency, µM (series often up to 46.2 µM), for inactives: at the highest dose activity change, negative = growth inhibition, hits mostly inhibitors; DT40 Tdp1-/- hTDP1 cells, no CPT, ATP luminescence, 48 h; AID 686978, 2013; 420,000 tested, 15% active; further: nearly all actives have a fitted effect of over 55% in size
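Growth of hTDP1-complemented DT40 Tdp1-knockout cells is measured by ATP luminescence after at least 48 hr compound exposure at 37 °C, with DMSO substituting for the 20 nM CPT used in the parallel screen.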
RORgamma inh: ROR gamma (mouse) transcription inhibition. Drosophila S2 Gal4-RORgamma UAS-luciferase reporter, 20 h. Potency, µM (top dose mostly 53.6 µM), inactives show top-dose activity change, negative = inhibition, actives largely listed as inhibitors. 310,000 tested, 5.4% active. AID 2551; further: nearly all actives have a fitted effect of over 60% in size
Target sequence (P51450 whole entry, looked up, the tested form may be a part): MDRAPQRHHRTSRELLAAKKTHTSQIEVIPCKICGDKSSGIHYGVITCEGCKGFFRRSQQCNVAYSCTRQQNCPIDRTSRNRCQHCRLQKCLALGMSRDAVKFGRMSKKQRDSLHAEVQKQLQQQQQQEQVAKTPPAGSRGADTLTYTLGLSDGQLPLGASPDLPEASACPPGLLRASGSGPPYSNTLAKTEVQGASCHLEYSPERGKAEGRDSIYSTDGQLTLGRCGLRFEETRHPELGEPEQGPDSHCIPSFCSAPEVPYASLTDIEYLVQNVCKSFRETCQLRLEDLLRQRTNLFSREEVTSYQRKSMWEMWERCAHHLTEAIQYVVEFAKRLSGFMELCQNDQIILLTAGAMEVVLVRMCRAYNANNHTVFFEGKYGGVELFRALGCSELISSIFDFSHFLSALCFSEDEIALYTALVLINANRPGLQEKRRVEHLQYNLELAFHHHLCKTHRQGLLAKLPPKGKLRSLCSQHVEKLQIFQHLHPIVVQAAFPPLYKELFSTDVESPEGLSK
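Drosophila S2 cells stably expressing Gal4-DBD/mouse RORγ fusion under metallothionein promoter plus UAS-luciferase; compound 1 h, then 700 uM CuSO4 induction for 20 h at ambient temperature; inhibition read as reduced luminescence.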
DT40 TDP1 CPT: DT40-hTDP1 cell growth loss with CPT | chicken DT40 Tdp1-/-;hTDP1 cells + 20 nM CPT, ATP luminescence, 48 h | Potency, µM (titrated, usually from 46.2 µM), for inactives: at the highest dose activity change, negative = growth inhibition, actives largely listed as inhibitors | 420,000 tested, 12% active; further: nearly all actives have a fitted effect of over 55% in size
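Chicken DT40 Tdp1-/- cells complemented with human TDP1, 400 cells/well, exposed to compounds plus 20 nM camptothecin for at least 48 h at 37 C; viability read as ATP content by CellTiter-Glo luminescence.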
The depositor's hits bear a star; ? = inconclusive; · = no result shown; [ ] = remark or other dose. The call rests on the fitted dose curve; in most records, active means well fitted curve in the direction sought with a large enough effect; inconclusive means small, poorly fitted or top-dose-only effect, or another doubt; inactive means no such curve, though single readings can be large; an effect the other way counts as inactive or inconclusive. On the % scale 0 is the no-effect control and ±100 the full control effect; potency means the concentration at half of the fitted maximal effect.

SMILES | Gal4-VP16 FLuc | ELG1 DNA repair | 12-LOX inh | TDP1 cell noCPT | RORgamma inh | DT40 TDP1 CPT
COc1ccc(S(=O)(=O)N(C)c2ccc(C(=O)N3CCCCC3)cc2)cc1 | -20% | ? | 0% | 15µM* | ? | ?
NC(c1ccccc1)c1csc(NC(=O)Nc2cccc(Cl)c2)n1 (stereo not given) | · | · | -22% | ? | · | ?
COc1ccc(/C=N/OC/C(O)=C(\C#N)c2nc3ccccc3[nH]2)cc1 | ? | 24% | 8% | -10% | 11µM* | -5%
CC(=O)Nc1ccc(CNc2nc(NC(C)C)nc3ccsc23)cc1 | · | · | -6% | -24% | · | 0%
CCN(C(=O)c1ccc2c(c1)N(S(C)(=O)=O)CC2)c1ccccc1 | · | · | 2% | · | · | ·
CCOc1ccc(NC(=O)CCc2nc(-c3ccc(C)n(C(C)C)c3=O)no2)cc1 | · | · | -2% | · | · | ·
c1ccc(-c2ccccc2OCCOCCN2CCc3ccccc3C2)cc1 | 7%[10 µM] | ? | -5% | 12µM* | 2% | ?
O=C(Nc1nccs1)c1ccccn1 | 13µM* | ? | 2% | 3% | 2.5µM* | ?
Cc1cccc(C(O)c2cnc(C)n2Cc2ccccc2)c1 (stereo not given) | · | · | 4% | 18µM* | · | ?
COc1ccc(-c2nc(C#N)c(NCc3ccc4c(c3)OCO4)o2)cc1 | · | · | -18% | · | · | ·
CC(C)(C)c1ccc(C(=O)C2CCCN(C(=O)C3CCOCC3)C2)cc1 (stereo not given) | 8% | -1% | 5% | 16µM* | -8% | ?
Cc1cc(-c2[nH]c3ccccc3c2C=O)c(C)s1 | · | · | -38% | · | · | ·
CCOc1cc(C(=O)Nc2ccc(-c3nc4cc(C)ccc4o3)cc2)cc(OCC)c1OCC | · | · | -8% | 9.2µM* | · | 12µM*
Cc1ccccc1-c1nocc1CCC(=O)O | · | · | 20% | · | · | ·
COCCn1ncc(N2CCCC(CC(=O)NCC3CC3)C2)cc1=O (stereo not given) | · | · | 3% | · | · | ·
CCCOc1ccc(-c2csc(N)n2)cc1[N+](=O)[O-] | -1% | ? | -23% | 10µM* | ? | 15µM*
CCNC(=O)NC(=O)CN(C)c1ccccc1 | 2% | 3% | 0% | -10% | -9% | 0%
CCOc1ccc(NC(=S)NNC(=O)c2cc(Br)ccc2Cl)cc1 | 0% | -11% | 14% | -2% | -15% | 5%
Cc1ccc(C(=O)Nc2ccc(N3CCN(C(=O)c4ccco4)CC3)cc2)c(Cl)c1 | 25% | 18µM* | -9% | 13µM* | 30% | ?
COc1cccc(C(=O)N2C(C(=O)NCc3ccccc3)COC23CCN(C(=O)CC(C)C)CC3)c1 (stereo not given) | · | · | 48% | · | · | ·
COc1cc(O)cc(O)c1C(=O)/C=C/c1ccccc1 | -11% | -5% | ? | 15µM* | ? | 15µM*
COCCCn1cnn2c(=O)c3ccccc3nc2c1=O | · | · | 2% | · | · | ·
CCOC(=O)C1CCCN(C(=O)c2coc(COc3cccc(F)c3F)n2)C1 (stereo not given) | · | · | 25% | · | · | ·
CCN(CC)CCOC(=O)c1ccc(NC(=O)c2ccc(Cl)c(S(=O)(=O)N3CCCCCC3)c2)cc1 | ? | ? | ? | ? | ? | 21µM*
O=C(CSc1nc2ccccc2nc1N1CCCC1)Nc1ccc(F)cc1 | -10% | 1% | ? | ? | -8% | ?
SMILES | Gal4-VP16 FLuc | ELG1 DNA repair | 12-LOX inh | TDP1 cell noCPT | RORgamma inh | DT40 TDP1 CPT
COc1cccc(CNC(=O)c2cccc3ccccc23)c1 | · | · | 9% | · | · | ·
COc1ccc(N=Cc2cc(Cc3ccccc3Cl)cc([N+](=O)[O-])c2O)cc1OC | -16% | ? | · | 26µM* | 7% | ?
CC1CC(C)CN(C(=S)Nc2ccc(OC(F)F)cc2)C1 (stereo not given) | ? | 10% | -27% | 5% | 11µM* | 14%
CCCNCc1ccc(OCCO)cc1 | · | · | 5% | · | · | ·
Cc1ccccc1NCC(=O)c1ccc(Br)cc1 | -15% | -5% | ? | ? | 16% | ?
CC(=O)N1CCC2(C1)C(=NC1CCCC1)NC(=O)N2c1cccnc1 (stereo not given) | · | · | -2%[176 µM] | · | · | ·
COc1ccc(-c2noc(CN3CCCC(C(=O)Nc4ccccc4)C3)n2)cc1OC (stereo not given) | · | · | -27% | · | · | ·
COc1cc2ncnc(NCc3ccccc3Cl)c2cc1OC | -2%[10 µM] | ? | -20% | 13µM* | 25% | 21µM*
Cc1cc(O)c(-c2cc(C(=O)Nc3cccc(C(F)(F)F)c3)[nH]n2)cc1C | · | · | -13% | · | · | ·
CCOC(=O)C1=CC[C@@H](c2ccc(OC)cc2)N(S(=O)(=O)c2ccc(C)cc2)[C@H]1CC | · | · | -11% | 18µM* | · | 15µM*
CCc1cccc(NC(=O)N2c3ccccc3CC2c2nc(CCOC)no2)c1 (stereo not given) | · | · | 36% | · | · | ·
C[S+](=O)([O-])N1Cc2ccccc2CC2(CCCCN2CC2CCOCC2)C1 (stereo not given) | · | · | 1%[6.33 µM] | · | · | ·
Cc1cccc(N2C(S)=C(C#N)C(=O)NC2c2ccco2)c1 (stereo not given) | -5% | 10% | -34% | ? | 17% | ?
COc1ccc(CNC(=O)c2sc3nc4c(c(C(F)(F)F)c3c2N)CCC4)cc1OC | -2% | ? | -18% | 16µM* | ? | ?
CCCc1c(-c2cccc(F)c2)ncn1Cc1ccccc1OC | · | · | -17% | 8.2µM* | · | 9.2µM*
COC(=O)c1c(N)sc2c1CCN(c1ncc(C(F)(F)F)cc1Cl)C2 | ? | -11% | 297% | ? | 1.6µM* | ?
O=[N+]([O-])c1c(C(Cl)Cl)nn(-c2ccccc2)c1N1CCCC1 | ? | -1% | -2% | ? | 7.1µM* | 21µM*
C=C(C)COc1ccc2c(C)c(CCC(=O)NC3CC3)c(=O)oc2c1 | -21% | 0% | -1% | ? | -20% | 18µM*
O=C(Nc1ccc(Cl)cc1)N1CCC(c2nn(-c3ccc(Cl)cc3)c(=O)[nH]2)CC1 | · | · | 13µM* | · | · | ·
